Bioassay records from PubChem BioAssay.
GDH-TPI inh – counter-screen for M. tuberculosis FBA inhibitors: GDH-TPI coupled enzymes; GDH-TPI coupled enzyme counterscreen, NADH absorbance; 360,000 compounds, 1.2% hits; inhibition, % at 4.8 µM; in the data active = inhibition above about 30%;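 note: 0% = DMSO wells and 100% = wells lacking the enzyme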
FBA Mtb inh – inhibits M. tuberculosis FBA enzyme; P9WQA3; purified M. tuberculosis FBA, fluorescence read-out; inhibition, % at 1 µM; 360,000 compounds, 2.3% hits; AID 588726; in the data active = inhibition above about 27%;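 note: 0% = vehicle and 100% = reference inhibitor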
Target sequence (P9WQA3 whole entry, looked up): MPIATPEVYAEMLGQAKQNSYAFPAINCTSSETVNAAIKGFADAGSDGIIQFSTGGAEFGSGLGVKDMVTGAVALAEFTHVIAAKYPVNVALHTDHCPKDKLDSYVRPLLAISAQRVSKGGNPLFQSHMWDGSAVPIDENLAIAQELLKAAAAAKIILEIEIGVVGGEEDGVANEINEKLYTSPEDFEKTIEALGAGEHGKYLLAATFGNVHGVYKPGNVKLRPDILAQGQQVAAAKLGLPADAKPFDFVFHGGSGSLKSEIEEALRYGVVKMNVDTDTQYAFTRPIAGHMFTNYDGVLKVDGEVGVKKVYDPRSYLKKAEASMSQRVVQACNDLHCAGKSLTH
Mtb BioA inh – BioA (M. tuberculosis) enzyme inhibition. AID 602481. 360,000 compounds, 0.096% hits. inhibition, % at 9.99 µM. purified M. tuberculosis BioA enzyme, plate reader; in the data active = inhibition above about 40%; inconclusive = no clear call, values can overlap the other calls
Mtb hypoxia rep – Mtb hypoxia fluorescent reporter inhibition. M. tuberculosis hypoxia-regulated fluorescent reporter, fluorescence. fluorescence inhibition, % (test concentration not listed). 300,000 compounds, 0.1% hits. AID 1159583; in the data active = fluorescence inhibition mostly above about 23%, no sharp cut-off; inactive = mostly below about 17%
FadD28 binding – blocks FadD28 binding to the bisubstrate probe; inhibition, % at 12.5 µM; 360,000 compounds, 0.22% hits; fluorescence polarization; in the data active = inhibition above about 8.5%, passing the limit was not always enough; inconclusive = no clear call, values can overlap the other calls
The depositor's hits bear a star. In the library only some 2.9% were active in any assay of this set; here they are far more common.

Screening CCOC(=O)N1CCN(C(=O)CSc2nc(-c3cccc(C)c3)ns2)CC1 returned GDH-TPI inh 0.9, FBA Mtb inh -0.4, Mtb BioA inh 0.8, Mtb hypoxia rep 44.1* and FadD28 binding -1.5.
For O=C(N/N=C/C=C/c1ccccc1[N+](=O)[O-])c1cc(-c2cccnc2)nc2ccccc12 the results were GDH-TPI inh 13.1, FBA Mtb inh -1.7 and FadD28 binding -6.4.
`CCCNC(=O)Nc1ccc2c(c1)OC[C@H](C)N(CCC(F)(F)F)C[C@@H](C)[C@H](OC)CN(C)C2=O` gave Mtb BioA inh 1.3.
`Cn1cc(/C=N/NC(=O)c2cccc([N+](=O)[O-])c2)c2ccccc21` gave GDH-TPI inh 36.7*, FBA Mtb inh -1.1 and FadD28 binding -0.3.
For CO[C@H]1CN(C)C(=O)c2ccc(NC(=O)c3ccccc3)cc2OC[C@@H](C)NC[C@@H]1C the results were Mtb BioA inh -0.5.
Screening CO[C@@H](CN(C)C(=O)C1CCOCC1)[C@@H](C)CN([C@H](C)CO)S(=O)(=O)c1ccccc1 returned Mtb BioA inh -1.6.
For Cc1c(CCC(C)C)c(=O)n2c([nH]c3ccccc32)c1C#N the results were GDH-TPI inh 3.3, FBA Mtb inh 23.5, Mtb BioA inh 1.1 and FadD28 binding -2.6.
Screening C[C@@H]1CN([C@@H](C)CO)C(=O)c2cc(C3=CCCC3)cnc2O[C@H]1CN(C)C(=O)Nc1ccc(F)cc1 returned Mtb BioA inh 1.4.
For Cc1c(O)c(CN2CCCCC2)cc2c3c(c(=O)oc12)CCC3 the results were GDH-TPI inh 22.2, FBA Mtb inh active, Mtb BioA inh 1.0, Mtb hypoxia rep -3.2 and FadD28 binding -0.6.
COc1ccccc1-c1cc(C(F)(F)F)nc(N2CCN(c3ccc(F)cc3)CC2)n1 was read as GDH-TPI inh -5.6, FBA Mtb inh 1.0, Mtb hypoxia rep 0.9 and FadD28 binding -3.1.
For CCc1cccc2c(C(=O)COC(=O)c3cnc(C)cn3)c[nH]c12 the results were GDH-TPI inh 18.6, FBA Mtb inh 2.9, Mtb BioA inh 3.4, Mtb hypoxia rep 11.2 and FadD28 binding 13.0*.
Screening O=C(NCC1CCCO1)c1ccccc1 (stereo not given) returned GDH-TPI inh -1.9, FBA Mtb inh -5.7, Mtb BioA inh -2.2, Mtb hypoxia rep 21.8 and FadD28 binding 0.1.
`O=c1[nH]c2ccccc2nc1/C=C/c1ccccc1` gave GDH-TPI inh 13.3, FBA Mtb inh 9.5, Mtb hypoxia rep 13.7 and FadD28 binding -2.2.
For COc1ccccc1CCn1c(N)c(C#N)c2nc3ccccc3nc21 the results were GDH-TPI inh 26.7, FBA Mtb inh active, Mtb BioA inh -1.0, Mtb hypoxia rep -4.8 and FadD28 binding -5.5.
Screening COC(=O)c1sccc1-c1ccc(C(=O)Nc2cccnc2)o1 returned GDH-TPI inh 33.6*, FBA Mtb inh 1.1, Mtb BioA inh 1.0, Mtb hypoxia rep 4.4 and FadD28 binding -3.0.
For Cc1ccccc1C1NC(=O)c2ccccc2O1 (stereo not given) the results were GDH-TPI inh 13.8, FBA Mtb inh 5.3, Mtb BioA inh -1.0, Mtb hypoxia rep -0.9 and FadD28 binding -1.5.
Screening CC1(C)C=C(c2ccc(C=O)s2)CC(C)(C)N1C=O returned GDH-TPI inh 31.8*, FBA Mtb inh 7.3, Mtb hypoxia rep 5.7 and FadD28 binding -1.7.
For O=C(C[C@@H]1CC[C@H]2[C@@H](COC[C@H](O)CN2C(=O)C2CC2)O1)NCc1ccccc1Cl the results were Mtb BioA inh 0.3.
Screening C[C@@H]1CN([C@H](C)CO)C(=O)c2cccc(NC(=O)NC3CCCCC3)c2O[C@@H]1CN(C)C(=O)Nc1ccccc1 returned Mtb BioA inh 1.3.
Screening Nc1nc2nccc(-c3ccc(Cl)cc3)n2n1 returned GDH-TPI inh 33.9*, FBA Mtb inh active, Mtb BioA inh -1.1 and FadD28 binding -3.0.
`CC(C)CCN(N=O)C(Cc1ccccc1)CN(N=O)C(Cc1ccccc1)CN(C)N=O` (stereo not given) gave Mtb hypoxia rep 16.8.
`CCc1cccc2c(C(=O)COC(=O)[C@@H]3CC(O)CN3S(=O)(=O)c3ccccc3[N+](=O)[O-])c[nH]c12` (stereo not given in full) gave GDH-TPI inh 7.9, FBA Mtb inh 2.9, Mtb BioA inh 1.0, Mtb hypoxia rep -6.6 and FadD28 binding 11.0*.
`CCOC(=O)c1sc(=S)n(Cc2ccccc2)c1C` gave GDH-TPI inh 3.4, FBA Mtb inh 2.6, Mtb hypoxia rep 7.3 and FadD28 binding 0.9.
`O=C1NN(c2ccc(F)c(Cl)c2)C(=O)/C1=C\c1cccc(OC(=O)c2cccs2)c1` gave GDH-TPI inh 3.4, FBA Mtb inh -1.9, Mtb BioA inh -1.0 and FadD28 binding 25.8*.
For CCCOC(=O)c1ccc(NC(=O)c2cc(OC)c(OC)c(OC)c2Br)cc1 the results were GDH-TPI inh 3.6, FBA Mtb inh -1.6, Mtb BioA inh -1.0, Mtb hypoxia rep 2.6 and FadD28 binding 12.5*.
Screening C[C@H]1CN([C@@H](C)CO)C(=O)CCCn2nncc2CO[C@H]1CN(C)C(=O)Nc1ccc(C(C)(C)C)cc1 returned Mtb BioA inh 0.2.
`CCOC(=O)CNC(=O)N1Cc2cc(-c3ccc(OC)cc3)ccc2-n2nncc2C1` gave FBA Mtb inh 124.5*, Mtb BioA inh -2.7 and FadD28 binding -5.2.
`COc1cc(C=NNC(=O)CN2CCCCC2)ccc1OCc1ccccc1` gave Mtb hypoxia rep 3.8.
Screening Nc1nn2cc(-c3ccccc3)nc2c2ccccc12 returned GDH-TPI inh 4.3, FBA Mtb inh active, Mtb hypoxia rep 10.4 and FadD28 binding 0.0.
For O=C1C=C(c2ccc3[nH]ccc3c2)CCC1 the results were GDH-TPI inh 35.5*, FBA Mtb inh -1.8, Mtb BioA inh 1.5, Mtb hypoxia rep -5.7 and FadD28 binding -1.8.
Fc1cccc2sc(Nc3nc4c(F)cccc4s3)nc12 was read as GDH-TPI inh 16.6, FBA Mtb inh 16.1 and FadD28 binding -0.3.
`COc1ccccc1/C=C/c1nc(C#N)c(N(C)C)o1` gave GDH-TPI inh 8.9, FBA Mtb inh active, Mtb BioA inh 0.2, Mtb hypoxia rep -3.6 and FadD28 binding -1.7.
`N#Cc1nc(-c2ccccc2Cl)oc1N1CCN(C(=O)c2ccco2)CC1` gave GDH-TPI inh 9.9, FBA Mtb inh 4.9, Mtb BioA inh -0.7, Mtb hypoxia rep 7.5 and FadD28 binding -0.9.
`COc1cccc2[nH]c3c(N4CCCCC4)ncnc3c12` gave GDH-TPI inh 11.3, FBA Mtb inh 14.8, Mtb BioA inh 0.2, Mtb hypoxia rep 0.8 and FadD28 binding -0.9.
CC(=O)/C(=N/Nc1ccccc1)Sc1nnc(CCc2ccccc2)n1-c1ccccc1 was read as GDH-TPI inh 31.7*, FBA Mtb inh 2.9 and FadD28 binding -2.4.
For COc1cc(C=NNc2nc3ccccc3o2)cc(OC)c1O the results were Mtb hypoxia rep 2.0.
Cc1cc2nc(-c3ccc[nH]c3=O)[nH]c2cc1C was read as GDH-TPI inh 26.3, FBA Mtb inh active, Mtb BioA inh -0.5, Mtb hypoxia rep 2.9 and FadD28 binding -2.9.
